These results are taken from PubChem BioAssay AID588342 (National Center for Advancing Translational Sciences (NCATS), 2011).

Each structure is given as a SMILES string. In all, about 360,000 compounds went through this assay and about 25,000 (6.9%) were called active. Not shown: some 9% with an inconclusive outcome. The sample holds actives, similar compounds and a random draw of the others, so the mix is not that of the screen. Unmarked numbers belong to inactive results. The call rests on the fitted dose curve; in most records, active means well fitted inhibition curve with a large enough effect; inconclusive means small, poorly fitted or top-dose-only effect; inactive means flat fitted curve, though single readings scatter.
Potency means the concentration at half of the fitted maximal effect.

Sequence of Luciferin 4-monooxygenase (Photinus pyralis) (P08659 whole entry, looked up): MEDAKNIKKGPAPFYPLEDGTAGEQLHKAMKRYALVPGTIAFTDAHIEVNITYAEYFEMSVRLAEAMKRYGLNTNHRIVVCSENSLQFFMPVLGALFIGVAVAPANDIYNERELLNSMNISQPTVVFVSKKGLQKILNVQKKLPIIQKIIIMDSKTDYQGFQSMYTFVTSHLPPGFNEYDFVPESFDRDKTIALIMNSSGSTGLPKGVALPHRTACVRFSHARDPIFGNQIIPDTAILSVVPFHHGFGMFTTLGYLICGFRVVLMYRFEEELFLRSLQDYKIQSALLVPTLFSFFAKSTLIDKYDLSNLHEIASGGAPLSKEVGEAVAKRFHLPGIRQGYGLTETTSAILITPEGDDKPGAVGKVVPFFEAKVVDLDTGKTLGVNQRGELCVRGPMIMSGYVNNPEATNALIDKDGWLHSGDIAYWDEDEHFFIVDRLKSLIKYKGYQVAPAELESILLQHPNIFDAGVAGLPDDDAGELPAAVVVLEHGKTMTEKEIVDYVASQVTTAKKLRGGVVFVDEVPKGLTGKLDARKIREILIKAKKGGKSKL

In this assay the target is Luciferin 4-monooxygenase (Photinus pyralis) (UniProt P08659). The assay is described as follows: qHTS profiling assay for firefly luciferase inhibitor/activator using purifed enzyme and Km concentrations of substrates (counterscreen for miR-21 project). Further: nearly all actives have a fitted effect of over 55% in size.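 On activity change, negative = inhibition: plate controls were vehicle for no effect and reference inhibitor for full effect.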 As to conditions: purified FLuc, luminescence inhibition; series mostly up to 57.5 µM; activity change, negative = inhibition: at the top concentration. The essentials:
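Biochemical qHTS of compounds, final roughly 60 µM downward over six points, against 10 nM purified firefly luciferase using Km concentrations of substrates (10 uM D-luciferin, 10 uM ATP) in Tris acetate pH 7.5 buffer; luminescence output.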
For the compound `O=C(CC1N=C2c3ccccc3N=C(SCc3ccc(F)cc3)N2C1=O)NCc1cccs1` (stereo not given), the “activity change, negative = inhibition” value was -18%.
On to `O=C(O)c1ccccc1CSc1nc2ccccc2s1`, for which the Potency is 19 µM (active).
As for `Cc1cc(C)cc(OCC(=O)Nc2nc(-c3ccc(F)cc3)ns2)c1`, the “activity change, negative = inhibition” value was -13.9%.
For `Cc1cc(C(=O)COC(=O)CNC(=O)c2ccc(F)cc2)c(C)n1Cc1ccco1`, the Potency was 6.75 µM (active).
For the compound `COc1ccc(C(=O)OCC(=O)c2ccc(Cl)s2)c(OC)c1OC`, the Potency was 21.3 µM (active).
`CC(=O)Nc1ccc2nc(SCCOc3cc(C)cc(C)c3)sc2c1`: the “activity change, negative = inhibition” value was -7.29%.
Still for that read-out and setting: to `CCN(CC)CCNC(=O)c1ccc(NC(=O)c2cc(-c3ccncc3)nc3ccccc23)cc1` belongs -1.21%; to `C[C@@H]1C[C@@H]2O[C@H]2/C=C\C=C\C(=O)Cc2c(Cl)c(O)cc(O)c2C(=O)O1`, -3.44%; to `CC(NC(=S)Nc1ccc(OC(F)F)cc1)c1ccc(F)cc1` (stereo not given), 1.73%.
As to `Cc1ccc(S(=O)(=O)Nc2ccc3ncccc3c2)cc1`, the “activity change, negative = inhibition” value was -1.82%.
Consider `COc1ccc(CNC(=O)Cn2nnc(-c3ccc(S(C)(=O)=O)cc3)n2)cc1`, for which the “activity change, negative = inhibition” value was -0.976%.
For `COc1ccc(NC(=O)c2cnc(Nc3ccc(C)c(Cl)c3)c3ccccc23)cc1OC`, the “activity change, negative = inhibition” value was -0.0929%.
For the compound `CC1CN(C(=O)N2CCC(C(=O)NCc3cccs3)CC2)c2ccccc2O1` (stereo not given), the Potency is 1.9 µM (active).
On to `Cc1oc2ccc(O)c(CN3CCCCC3)c2c1C(=O)Nc1cccc(C(F)(F)F)c1`, for which the “activity change, negative = inhibition” value is -0.279%.
Turning to `COc1cccc(NC(=O)Nc2ccc3c(c2)N(C)C(=O)c2ccccc2S3)c1`, the “activity change, negative = inhibition” value is 1.22%.
Same read-out and setting: the figure for `COc1ccccc1CNC(=O)COc1ccc(C)nc1[N+](=O)[O-]` is 2.76%; for `Cn1cccc1/C=N/NC(=O)CNc1cccc2ccccc12` it is -17%.
Same read-out and setting: the figure for `N#Cc1ccccc1Sc1ccccc1C(=O)OCC(=O)NC1CCCCC1` is 0.881%.
With `COc1ccc(/C=C/c2nnc(NC(=O)C(C)C)s2)cc1`, the Potency is 2.69 µM (active).
With `CCOc1ccc(NC(=O)c2ccccc2NS(C)(=O)=O)cc1`, the Potency is 10.7 µM (active).
In the case of `CCOC(=O)N1CCN(Cc2nc3cc(NC(=O)CC)ccc3n2CC)CC1`, the “activity change, negative = inhibition” value is 0.0734%.
Take `O=C(Nc1ccc(OC(F)(F)F)cc1)c1cc2c(=O)n3ccccc3nc2s1`: the “activity change, negative = inhibition” value is 1.26%.
For `COC(=O)c1cc(S(=O)(=O)N2CCN(c3cc(Cl)ccc3C)CC2)c[nH]1`, the “activity change, negative = inhibition” value is -8.69%.
On the same count and under the same terms, to `Cc1cc(C)cc(OCC(=O)NNC(=O)CCN2C(=O)c3ccccc3C2=O)c1` belongs 1.62%; to `CCCCN(C(=O)c1ccc2ccccc2c1)c1c(N)n(CCCC)c(=O)[nH]c1=O`, -2.3%.
In the case of `CCOc1cc(-c2nnc(SCC(=O)NC3CCCC3)nc2-c2ccc(OC)c(OCC)c2)ccc1OC`, the “activity change, negative = inhibition” value is -2.08%.
The same measure, in the same setting: to `Cc1cc2c(cc3c(SCc4nc(-c5ccccc5)oc4C)nnc(C)n32)o1` belongs -1.75%.
Turning to `COc1ccccc1C(=O)CSc1cccc[n+]1[O-]`, the “activity change, negative = inhibition” value is -1.55%.
Still for that read-out and setting: the figure for `Cc1ccc(S(=O)(=O)Nc2nc(N)n(-c3ccccc3)n2)cc1` is -15.3%.
`O=C(CN1CCc2ccccc2C1)Nc1cccc(S(=O)(=O)N2CCOCC2)c1`: the “activity change, negative = inhibition” value is 0.0865%.
